About 1,800 (2.3%) of roughly 78,000 compounds were called active. Inconclusive results (about 27%) are left out. Cut-off read from the data, not from the text of the source: active = inhibition above about 30%; inconclusive = mostly about 10% to 28%; inactive = weaker than that. The list comes from a sample in which actives are over-represented; it also holds similar structures and randomly drawn compounds.
Target: Interleukin-1 receptor-like 1 (Homo sapiens) (UniProt Q01638)
Experiment: inhibitors of human ST2 (IL1RL1) binding to IL-33, primary screen, biochemical, AlphaLISA (AID 1259354)
Settings: AlphaLISA ST2-Fc/biotin-IL-33 interaction, 1 h; at 17 µM, active compounds read high

Chain of Interleukin-1 receptor-like 1 (Homo sapiens) (Q01638 whole entry, looked up): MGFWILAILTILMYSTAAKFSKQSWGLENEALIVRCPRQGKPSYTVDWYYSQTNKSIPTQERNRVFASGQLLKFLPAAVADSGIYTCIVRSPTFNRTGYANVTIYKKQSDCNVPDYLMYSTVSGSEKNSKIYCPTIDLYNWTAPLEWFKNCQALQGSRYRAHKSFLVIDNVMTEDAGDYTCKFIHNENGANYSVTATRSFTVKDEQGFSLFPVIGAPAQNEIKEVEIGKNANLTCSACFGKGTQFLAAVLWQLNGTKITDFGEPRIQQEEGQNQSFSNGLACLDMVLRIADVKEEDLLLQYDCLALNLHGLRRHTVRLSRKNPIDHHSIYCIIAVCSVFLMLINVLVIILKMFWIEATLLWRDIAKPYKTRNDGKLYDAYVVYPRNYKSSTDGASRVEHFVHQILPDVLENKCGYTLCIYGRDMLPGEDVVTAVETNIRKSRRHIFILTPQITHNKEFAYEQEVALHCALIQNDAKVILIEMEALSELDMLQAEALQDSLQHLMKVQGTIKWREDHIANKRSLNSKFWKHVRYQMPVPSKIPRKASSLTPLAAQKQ

| SMILES | inhibition |
| --- | --- |
| CCN(CC)CCNc1ccc([N+](=O)[O-])c2cccnc12 | inactive |
| CCOC(=O)C1C2NC(=O)N(c3cccc(C)c3)C1(C)Oc1c(OC)cccc12 (stereo not given) | inactive |
| C/C=C(\C)CN1CCC2(CCNCC2)C1 | inactive |
| COc1cc(CN2CCN(Cc3ccccc3)CC2)cc(I)c1O | inactive |
| CCN(CC)c1ccc([N+](=O)[O-])c2cccnc12 | 56% (active) |
